About 75 (2%) of roughly 3,200 compounds showed an effect of 50% or more. What follows is part of a selection rich in strong results, with near analogues and random picks from the rest.
Tested on: T1, S. aureus MSSA476
T1 construct: MSSA476
Set-up: species or system S. aureus MSSA476 (TSB) or V. cholerae SAD30 (LB); 384-well bacterial growth screen at 25 uM, OD600 relative to DMSO control
Conditions: relative growth, OD600, TSB; 25 µM; inhibitor

Row | Structure (SMILES) | % of control remaining
1 | C=CC(=O)Nc1cc(NC(=O)C2(OC)CCOC2)ccc1F (stereo not drawn) [3-D05, N-[4-fluoro-3-(prop-2-enamido)phenyl]-3-methoxyoxolane-3-carboxamide] | 96.8219%
2 | Cc1cc(C(=O)CCl)c(C)n1-c1cccc([N+](=O)[O-])c1 [10-B16, 2-chloro-1-[2,5-dimethyl-1-(3-nitrophenyl)-1H-pyrrol-3-yl]ethan-1-one] | 136.563%
3 | CC(=O)NCc1ccc(C2CCCN2C(=O)CCl)o1 (stereo not shown) [5-P13, N-({5-[1-(2-chloroacetyl)pyrrolidin-2-yl]furan-2-yl}methyl)acetamide] | 100.182%
4 | C=CC(=O)Nc1cc(NC(=O)c2ccc([N+](=O)[O-])o2)ccc1F [3-J04, N-[4-fluoro-3-(prop-2-enamido)phenyl]-5-nitrofuran-2-carboxamide] | -4.528%
5 | O=C(CCl)N1N=C(c2cccs2)CC1c1ccccc1O (stereo not shown) [4-K20, 2-chloro-1-[5-(2-hydroxyphenyl)-3-(thiophen-2-yl)-4,5-dihydro-1H-pyrazol-1-yl]ethan-1-one] | 3.049%
6 | O=C1CCc2cc(C(=O)CCl)c(F)cc2N1 [10-O20, 6-(2-chloroacetyl)-7-fluoro-1,2,3,4-tetrahydroquinolin-2-one] | 3.75%
7 | CC1(C)C(=O)Nc2ccc(C(=O)CCl)cc21 [10-N21, 5-(2-chloroacetyl)-3,3-dimethyl-2,3-dihydro-1H-indol-2-one] | 40.3125%
8 | O=C1C=CC(=O)N1c1ccc(F)cc1 [10-M10, 1-(4-fluorophenyl)-2,5-dihydro-1H-pyrrole-2,5-dione] | 118.75%
9 | Cc1nn(CC(C)C)c(Cl)c1C1CCCN1C(=O)C(C)Cl (stereo not shown) [7-P19, 2-chloro-1-{2-[5-chloro-3-methyl-1-(2-methylpropyl)-1H-pyrazol-4-yl]pyrrolidin-1-yl}propan-1-one] | 108.32%
10 | Cc1cc(C(=O)C(C)Cl)c(C)n1-c1ccc(OC(F)F)cc1 (stereo not shown) [10-E10, 2-chloro-1-{1-[4-(difluoromethoxy)phenyl]-2,5-dimethyl-1H-pyrrol-3-yl}propan-1-one] | 125.938%
11 | CC(Cl)C(=O)N(C)C1CCN(c2ccccn2)CC1 (stereo not shown) [6-J20, 2-chloro-N-methyl-N-[1-(pyridin-2-yl)piperidin-4-yl]propanamide] | 95.6098%
12 | C=CC(=O)N1CCCC1c1nc(N(C)C)no1 (stereo not shown) [2-C21, 1-{2-[3-(dimethylamino)-1,2,4-oxadiazol-5-yl]pyrrolidin-1-yl}prop-2-en-1-one] | 104.439%
13 | C=CC(=O)NCc1ccc(C(=O)N2CCC[C@@H]2C(N)=O)cc1 [3-L22, (2R)-1-{4-[(prop-2-enamido)methyl]benzoyl}pyrrolidine-2-carboxamide] | 98.2151%
14 | Cn1cccc1C(=O)CCl [10-B04, 2-chloro-1-(1-methyl-1H-pyrrol-2-yl)ethan-1-one] | 122.188%
15 | CCCn1c(N)c(C(=O)CCl)c(=O)n(C)c1=O [10-H12, 6-amino-5-(2-chloroacetyl)-3-methyl-1-propyl-1,2,3,4-tetrahydropyrimidine-2,4-dione] | 92.8125%
16 | O=C(CCl)NCC(=O)Nc1nccs1 [5-G22, 2-chloro-N-{[(1,3-thiazol-2-yl)carbamoyl]methyl}acetamide] | 86.3388%

Row | Structure (SMILES) | % of control remaining
17 | Cc1cc(C(=O)CCl)c(C)n1-c1cccc(Cl)c1 [10-N18, 2-chloro-1-[1-(3-chlorophenyl)-2,5-dimethyl-1H-pyrrol-3-yl]ethan-1-one] | 100.313%
18 | COC(=O)c1c(C(=O)CCl)c(C)n(C(C)C)c1C [10-K21, methyl 4-(2-chloroacetyl)-2,5-dimethyl-1-(propan-2-yl)-1H-pyrrole-3-carboxylate] | 119.375%
19 | O=C(CCl)Cc1cc(Cl)cc(Cl)c1 [10-I15, 1-chloro-3-(3,5-dichlorophenyl)propan-2-one] | 23.125%
20 | C=CC(=O)N1CCOCC2(COCCN2C)C1 (stereo not shown) [3-J14, 1-{1-methyl-4,8-dioxa-1,11-diazaspiro[5.6]dodecan-11-yl}prop-2-en-1-one] | 109.012%
21 | CC1CSc2ccccc2N(C(=O)CCl)C1 (stereo not shown) [5-H07, 2-chloro-1-(3-methyl-2,3,4,5-tetrahydro-1,5-benzothiazepin-5-yl)ethan-1-one] | 104.554%
22 | CC(=O)N1c2ccc(C(=O)CCl)cc2CC1C (stereo not drawn) [10-I20, 1-(1-acetyl-2-methyl-2,3-dihydro-1H-indol-5-yl)-2-chloroethan-1-one] | 66.25%
23 | O=C(CCl)c1ccc(C(F)(F)F)cc1 [10-B10, 2-chloro-1-[4-(trifluoromethyl)phenyl]ethan-1-one] | 135.938%
24 | C=CC(=O)NCc1nc2c(s1)CCCC2 [1-G18, N-[(4,5,6,7-tetrahydro-1,3-benzothiazol-2-yl)methyl]prop-2-enamide] | 119.56%
25 | O=C(CCl)N(Cc1ccccc1)c1ccccc1 [4-G13, N-benzyl-2-chloro-N-phenylacetamide] | 77.7513%
26 | C=CC(=O)NC(Cn1cncn1)c1ccccc1 (stereo not shown) [3-F17, N-[1-phenyl-2-(1H-1,2,4-triazol-1-yl)ethyl]prop-2-enamide] | 118.415%
27 | CC(C)C(=O)Nc1ccc(C(=O)CCl)cc1 [10-D04, N-[4-(2-chloroacetyl)phenyl]-2-methylpropanamide] | 4.6875%
28 | O=C(CCl)c1ccc(NC(=O)c2ccccc2)cc1 [10-B06, N-[4-(2-chloroacetyl)phenyl]benzamide] | 0%
29 | CCN(Cc1ccc(C#N)cc1F)C(=O)CCl [5-H08, 2-chloro-N-[(4-cyano-2-fluorophenyl)methyl]-N-ethylacetamide] | 105.282%
30 | CCOC(=O)c1ccc(NC(=O)CCl)cc1 [4-E17, ethyl 4-(2-chloroacetamido)benzoate] | 118.152%
31 | Cc1nn(C)c(C)c1NC(=O)C(C)Cl (stereo not drawn) [6-C07, 2-chloro-N-(1,3,5-trimethyl-1H-pyrazol-4-yl)propanamide] | 84.6829%

Source: paper PMC11995724, “Antibiotic target discovery by integrated phenotypic and activity-based profiling of electrophilic fragments” (Cell chemical biology, 2025)
